Reference: PubChem BioAssay AID588511 (Johns Hopkins Ion Channel Center, 2011)
About 3,600 (1.2%) of roughly 310,000 compounds were called active.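 The calls were made as follows: active = ratio plate-corrected score three or more library SD toward inhibition, starting fluorescence score within five deviations; inactive = the rest.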 The full list was thinned out, with actives kept by preference.

Each compound was assayed against Anoctamin-1 (Mus musculus) (UniProt Q8BHY3) (assay: blockers of mouse ANO1 Ca-activated Cl channel – cell-based, HTS, primary screen (AID 588511;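 as to normalized B-score (activity score, 25-100; higher = stronger inhibition): score derived from kinetic fluorescence span divided by baseline fluorescence per well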)). Conditions: HEK293 TMEM16A/YFP iodide influx fluorescence, ionomycin; at 10 µM.
Chain of Anoctamin-1 (Mus musculus) (Q8BHY3 whole entry, looked up): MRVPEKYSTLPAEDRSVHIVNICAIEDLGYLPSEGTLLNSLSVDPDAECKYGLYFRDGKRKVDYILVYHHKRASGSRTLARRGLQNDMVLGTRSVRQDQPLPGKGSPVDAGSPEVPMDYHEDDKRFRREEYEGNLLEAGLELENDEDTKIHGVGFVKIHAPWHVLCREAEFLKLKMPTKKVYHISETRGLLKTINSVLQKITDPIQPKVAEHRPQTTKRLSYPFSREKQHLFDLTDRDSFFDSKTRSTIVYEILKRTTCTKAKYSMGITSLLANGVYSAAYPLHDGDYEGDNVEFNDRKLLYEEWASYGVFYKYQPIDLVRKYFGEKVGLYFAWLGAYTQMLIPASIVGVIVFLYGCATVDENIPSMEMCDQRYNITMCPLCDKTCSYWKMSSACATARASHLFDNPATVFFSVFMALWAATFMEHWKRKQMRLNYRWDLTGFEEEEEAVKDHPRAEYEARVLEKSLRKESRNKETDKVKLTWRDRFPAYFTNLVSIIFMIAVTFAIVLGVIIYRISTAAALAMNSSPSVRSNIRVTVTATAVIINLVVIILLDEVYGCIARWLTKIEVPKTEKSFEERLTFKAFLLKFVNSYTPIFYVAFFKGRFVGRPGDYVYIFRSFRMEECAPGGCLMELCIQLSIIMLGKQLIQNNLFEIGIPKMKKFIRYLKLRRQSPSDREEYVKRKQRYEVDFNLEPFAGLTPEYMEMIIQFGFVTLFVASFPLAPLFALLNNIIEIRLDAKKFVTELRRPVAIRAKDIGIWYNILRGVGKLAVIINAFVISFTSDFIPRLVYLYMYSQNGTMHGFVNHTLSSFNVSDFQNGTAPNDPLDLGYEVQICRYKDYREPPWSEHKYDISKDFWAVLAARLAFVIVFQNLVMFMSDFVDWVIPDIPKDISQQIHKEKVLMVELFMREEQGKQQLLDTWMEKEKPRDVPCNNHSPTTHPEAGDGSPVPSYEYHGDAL

| SMILES | normalized B-score (activity score, 25-100; higher = stronger inhibition) |
| --- | --- |
| Cc1cc(C)c(NC(=O)CN2CCCCCC2)c(C)c1 | inactive |
| CN(C)c1cc(-c2ccc(F)cc2)oc(=O)c1Cl | inactive |
| O=C(NC(=S)Nc1ccc(S(=O)(=O)N2CCOCC2)cc1)c1ccccc1[N+](=O)[O-] | inactive |
| CCN(CC)S(=O)(=O)c1ccc(NC(=O)c2cnc(C)cn2)cc1 | inactive |
| O=C(O)C1=NN(c2c(F)c(F)cc(F)c2F)C(=O)CC1 | inactive |
| CCC1SC2=NCCN2C1(O)c1ccc(Cl)cc1 (stereo not given) | inactive |
| Cc1cccc(C)c1N1C(=O)CN(Cc2ccccc2)C1=S | inactive |
| O=C(Nc1cccc(S(=O)(=O)N2CCCCC2)c1)c1ccc2c(c1)OCO2 | inactive |
| COc1ccc(NC(=O)CN(C)CC(=O)Nc2cccc(C(F)(F)F)c2)cc1 | inactive |
| COC(C[C@@H](O)C[C@@H](O)[C@H](C)OCc1ccccc1)OC | inactive |
| CC(C(=O)Nc1ccccc1-c1ccccc1)N1CCOCC1 (stereo not given) | inactive |
| COc1cc(OC)c(S(=O)(=O)Nc2ccccc2C(=O)O)cc1S(=O)(=O)Nc1ccccc1C(=O)O | inactive |
| CC1(C)C=C2[C@H]3CC[C@@H]4[C@@]5(C)CCC(=O)C(C)(C)[C@@H]5CC[C@@]4(C)[C@]3(C)CC[C@@]2(C(=O)O)CC1 | 100 (active) |
| CN(CC(O)COc1ccc(S(=O)(=O)N2CCOCC2)cc1Cl)C1CCCCC1 (stereo not given) | inactive |
| Cc1ccc(-c2noc(CSc3nnc(-c4ccccc4)n3C)n2)cc1 | inactive |
| COc1ccc(/C=C(\C#N)c2c[nH]c3ccccc23)cc1 | inactive |
| Cc1ccc2c(c1)N(CC(=O)N1CCCc3ccccc31)C(=O)C(C)O2 (stereo not given) | 100 (active) |
| O=C(COC(=O)CNS(=O)(=O)c1ccccc1)NC12CC3CC(CC(C3)C1)C2 | inactive |
| CCN1CCCC1CNC(=O)Cn1cnc2ccc(S(=O)(=O)N3CCC(C)CC3)cc2c1=O (stereo not given) | 25 (active) |
| Cc1oc2nc(SCC(=O)NCc3cccnc3)nc(N)c2c1C | 100 (active) |
| Cc1cc2c(cc1S(=O)(=O)CCC(=O)NCc1ccccc1)OCC(=O)N2 | inactive |
| COc1ccc(-c2nnc(NC(=O)CS(=O)(=O)c3ccc(Cl)cc3)o2)c(OC)c1 | inactive |
| CCC(C(=O)NCCC(C)C)N(Cc1ccccc1Cl)C(=O)c1snc(C(N)=O)c1N (stereo not given) | inactive |
| Cc1cccc(N=C2SC(C)CN2C(=O)CN2C(=O)NC3(CCCC3)C2=O)c1 (stereo not given) | inactive |
| Cc1ccc(/C=C2/SC(=S)N(CCC(=O)NCCCN3CCOCC3)C2=O)cc1 | inactive |
| Cc1ccc(OCc2nc(C#N)c(N3CCCC3)o2)cc1 | inactive |
| O=C(O)Cc1csc(NC(=O)CSc2nnnn2-c2ccc(O)cc2)n1 | inactive |

| SMILES | normalized B-score (activity score, 25-100; higher = stronger inhibition) |
| --- | --- |
| O=c1[nH]c(SCc2cccc(F)c2)nc2ccccc12 | inactive |
| O=C(C1CC1)N1CCN=C1SCc1ccc(Cl)cc1 | inactive |
| Cc1snc(SCc2c(F)cccc2Cl)c1C#N | inactive |
| COc1ccc(-c2nc(CCNC(=O)c3ccc(Br)o3)cs2)cc1 | 100 (active) |
| CSCCC(NS(=O)(=O)c1ccc(C)cc1)C(=O)N1CCCC1 (stereo not given) | inactive |
| COC(=O)CSc1nc2c(c(C3CC=CCC3)c1C#N)CCC2 (stereo not given) | inactive |
| Cc1ccc2c(c1)N(CC(=O)NCCCN1CCCCC1)C(=O)c1cccnc1O2 | inactive |
| Cn1c(CN2CCOCC2)nc2cc(NC(=O)c3ccc(Cl)cc3)ccc21 | 100 (active) |
| CCCC(C)n1[nH]c(=O)c2c(C)cc(C)nc21 (stereo not given) | inactive |
| C[C@@H]1C[C@@H]2O[C@H]2/C=C\C=C\C(=O)Cc2c(Cl)c(O)cc(O)c2C(=O)O1 | inactive |
| COc1ccc(Nc2ncnc3sc(-c4ccccc4)cc23)c(OC)c1 | inactive |
| O=C(NCc1ccc(F)cc1)C(c1ccccc1)N(C(=O)c1csnn1)C1CC1 (stereo not given) | inactive |
| CCn1c(SCc2cccc(C(=O)O)c2)nnc1-c1ccc(Cl)cc1 | inactive |
| O=C(OC1CCOC1=O)c1cccc(S(=O)(=O)Nc2ccc(F)cc2)c1 (stereo not given) | inactive |
| O=C(CCN1C(=O)C2CCCCC2C1=O)Nc1ccc(OC(F)F)cc1 (stereo not given) | inactive |
| Cc1cc(C)cc(N(CC(=O)NC2CCCC2)C(=O)CCC(=O)Nc2cc(C)on2)c1 | inactive |
| CCCc1ccc(-c2csc(NC(=O)Cc3cccs3)n2)cc1 | inactive |
| CCOc1ccc(S(=O)(=O)N2CCCC(C(=O)N3CCC(C(N)=O)CC3)C2)cc1Cl (stereo not given) | inactive |
| CC(OC(=O)c1ccc(-n2cnnn2)cc1)C(=O)NCc1ccccc1 (stereo not given) | inactive |
| O=C(Nc1ccccc1)c1ccc2c(c1)OCCCO2 | inactive |
| S=C(Nc1cccc(Cl)c1)Nc1ccc2c(c1)OCCO2 | inactive |
| CCCCCC(O)c1cccc(OCc2ccc3ccccc3n2)c1 (stereo not given) | 100 (active) |
| CN1OC(COC(=O)c2ccc(Cl)cc2)CC1c1ccccc1 (stereo not given) | 100 (active) |
| COc1ccc(N2CCN(C(=O)CNC(=O)c3ccc(Br)o3)CC2)cc1 | inactive |
| Cc1ccc2nsnc2c1NC(=O)c1ccccc1[N+](=O)[O-] | inactive |
| CN(c1cccc(NC(=O)c2ccc(CN3CCc4ccccc4C3)cc2)c1)S(C)(=O)=O | 25 (active) |
| Cc1cccnc1NC(=O)Cn1c(=O)oc2ccccc21 | inactive |

| SMILES | normalized B-score (activity score, 25-100; higher = stronger inhibition) |
| --- | --- |
| COc1ccc(Cl)cc1NC(=O)CN(C)C(=O)c1cc2ccccc2cc1OC | inactive |
| CCOc1ccc2nc(NC(=O)c3cc([N+](=O)[O-])ccc3N3CCOCC3)sc2c1 | inactive |
| Cc1cccc(CSc2nc3c(c(=O)n2C)SCC3)c1 | 25 (active) |
| Fc1cc(F)c2nc(Nc3nc4c(F)cccc4s3)sc2c1 | 100 (active) |
| Cc1nn(C)c(Oc2ccccc2)c1CCNS(=O)(=O)c1ccc(F)cc1 | inactive |
| Nc1nonc1-n1nnc(C(=O)N/N=C/c2cc(Br)ccc2O)c1CSC1=NCCS1 | inactive |
| CC(C)C(=O)Nc1cccc(NC(=S)NC(=O)C(c2ccccc2)c2ccccc2)c1 | inactive |
| Cc1cccc(-n2c(SCC(N)=O)nc3c(c2=O)C2(CCCCC2)Cc2ccccc2-3)c1 | 100 (active) |
| CCCCCCCCCCOC(=O)Cn1c(COc2cccc(OC)c2)[n+](C)c2ccccc21 | inactive |
| CC(C)OCCCNc1ncnc2c1[nH]c1ccc(F)cc12 | 100 (active) |
| O=C(Nc1cc(-c2ccccc2)nn1-c1ccccc1F)c1ccc([N+](=O)[O-])cc1 | inactive |
| OCC[C@H]1C[C@@H](O)[C@H](O)[C@@]2(OCCc3ccccc32)O1 | inactive |
| Cc1cc(C(=O)NC2CCCc3c2cnn3-c2cccc(C)c2C)c(C)o1 (stereo not given) | inactive |
| C=CCC(CC=C)(C(N)=O)c1ccccc1 | inactive |
| CCc1ccc(NC(=O)C(=O)NNC(=O)c2cccs2)cc1 | inactive |
| Fc1ccccc1COc1cccc2cccnc12 | inactive |
| COc1ccc(CCNC(=S)N2CCN(S(=O)(=O)c3ccc(Cl)cc3)CC2)cc1 | inactive |
| COc1ccc(CCNc2cc(C)nc3c(-c4ccc(Cl)cc4)c(C)nn23)cc1OC | inactive |
| COc1ccccc1S(=O)(=O)c1c(C)cc(C)[nH]c1=O | inactive |
| COC(=O)Cc1ccc(N(Cc2ccccc2F)S(=O)(=O)c2ccc(Br)cc2)cc1 | inactive |
| COc1cccc(CNS(=O)(=O)c2ccc3c(c2)CC(C)N3C(C)=O)c1 (stereo not given) | inactive |
| N#Cc1nc(COc2ccc(-c3ccccc3)cc2)oc1NCc1cccnc1 | 100 (active) |
| O=C(NCCc1ccc(Cl)cc1)c1cccc(N2CCCC2=O)c1 | inactive |
| COc1ccc(SC[C@H](Cc2ccccc2)N2CCN(CCc3ccccc3)CCC2=O)cc1 | inactive |
| Cc1cccc(C)c1NC(=O)c1ccc(CN2CCc3ccccc3C2)cc1 | inactive |
| N#Cc1c(-c2ccccc2)nc(SCc2ccc([N+](=O)[O-])cc2)[nH]c1=O | inactive |
| Cn1nnnc1NCc1ccc(Cl)c(Cl)c1 | inactive |

| SMILES | normalized B-score (activity score, 25-100; higher = stronger inhibition) |
| --- | --- |
| CCOC(=O)C1CCN(S(=O)(=O)c2c(C)noc2C)CC1 | inactive |
| Clc1ccccc1SCc1nc2ccccc2[nH]1 | inactive |
| Cc1nnc(SCCCCSc2nnc(C)c(=O)[nH]2)[nH]c1=O | inactive |
| O=C(/C=C/Nc1ccc(S(=O)(=O)Nc2cnc3ccccc3n2)cc1)c1cccnc1 | inactive |
| CCc1cc2c(N3CCN(c4nnc(CC)s4)CC3)ncnc2s1 | 100 (active) |
| Cc1ccc(Cc2nnc(SCC(=O)Nc3ccc(C)cc3C)[nH]c2=O)cc1 | inactive |
| O=C(Nc1ccccc1)Nc1nnc(COc2ccccc2F)s1 | inactive |
| CSc1nc2nc3c(c(=O)n2[nH]1)CCC3 | inactive |
| O=C(Nc1nc2ccccc2s1)c1ccc2c(c1)OCO2 | inactive |
| COC(=O)[C@@H]1C[C@@]2(O)[C@H](O)[C@H](O)[C@H](O)C[C@H]2N1Cc1ccc(C(C)(C)C)cc1 | inactive |
| CC1(C)CC(N2CCN(C(c3ccccc3)c3ccccc3)CC2)=CC(=[N+]2CCCCC2)C1 | 100 (active) |
| O=C(NCc1cccnc1)c1ccccc1NC(=O)c1c(F)cccc1F | inactive |
| COc1ccc(-c2c(-c3ccc(OC)cc3O)nc(C)nc2C(F)(F)F)cc1 | inactive |
| CCOC(=O)CSc1nccc(N(C)C)c1C#N | inactive |
| CCOC(=O)Cc1csc(NC(=O)CSc2nnc(-c3cccnc3)n2Cc2ccco2)n1 | 100 (active) |
| CC(Oc1ccc2ccccc2c1)C(=O)NNC(=S)NC(=O)c1ccco1 (stereo not given) | 100 (active) |
| CCOC(=O)c1ccc(NC(=O)c2cccnc2)cc1 | inactive |
| Cc1ccc2c(c1)N(CC(=O)N1CCCC(C)C1)C(=O)CO2 (stereo not given) | inactive |
| COc1ccc(CCNC(=O)CS(=O)(=O)Cc2nc(-c3ccc(C)cc3)oc2C)cc1OC | inactive |
| CC1=C/C(=N\OS(=O)(=O)c2ccccc2)C=CC1=O | 25 (active) |
| COC(=O)c1ccccc1NC(=O)c1ccccc1NS(C)(=O)=O | inactive |
| COc1ccc(-c2nc(SCC(=O)N3CCCC3)n[nH]2)cc1 | inactive |
| COc1cc(NC(=O)c2ccc(-c3csc(C)n3)cc2)c(OC)cc1Cl | inactive |
| O=C(N1CCCCC1)N1CCN(C(=O)N2CCCCC2)CC1 | inactive |
